Test results: PubChem BioAssay (NCATS)
Where “and” joins values, the source holds several entries; their conditions need not be identical. Identical values can stand only once. Records with an inconclusive call do not appear. Entries that show only a call come without a potency. Calls of active or inactive are those of the source. Unless noted, the rule behind the calls is not given here. Where a SMILES comes first, the peptide text is derived from it. Bridges are numbered along the chain shown (N, C = ends). [ ]: non-standard residue; d: D form. Orn = NCCC[C@H](N)C(=O)O; Mpa = O=C(O)CCS

Tested on: astro (control astrocytes)
Assay: Drug repurposing screens with cells derived from glioblastoma tumor samples (AID 1345199; active = well fitted inhibition curve with a large enough effect; note: nearly all actives have a fitted effect of over 40% in size)
Conditions: viability, ATP luminescence, 48 h; series mostly up to 45.9 µM
Procedure, shortened: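 Primary testing used CD133+ neurospheres from four GBM patients, seven concentrations, 48 h exposure and ATP-based viability; confirmation added three slower-growing patient lines.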
For C[C@@H]1C[C@H]2C3C[C@H](F)C4=CC(=O)C=CC4(C)[C@@]3(F)[C@@H](O)CC2(C)[C@@]1(O)C(=O)COC(=O)C(C)(C)C (stereo not given in full), the Potency was “inactive”.
For O=C(OCCO)c1ccccc1O, the Potency was “inactive”.
For c1cnc2cc3c(cc2n1)[C@@H]1CNC[C@H]3C1, the Potency was “inactive”.
In the case of COc1ccc(C2NC(=S)N3C(c4ccc(OC)c(OC)c4)NC(=S)N23)cc1OC (stereo not given), the Potency is reported as “inactive”.
With CCOc1ccc(C[C@H]2NC(=O)CCSSC[C@@H](C(=O)N3CCC[C@H]3C(=O)N[C@@H](CCCN)C(=O)NCC(N)=O)NC(=O)[C@H](CC(N)=O)NC(=O)[C@H]([C@@H](C)O)NC(=O)[C@H]([C@@H](C)CC)NC2=O)cc1 ([Mpa][dY](Et)ITNCP[Orn]G-NH2; disulfide 1-6) the Potency was “inactive”.
With CCOC(=O)Cc1cccc(-c2cc(CCCCCCc3ccc(O[C@H]4O[C@H](COC(C)=O)[C@@H](OC(C)=O)[C@H](OC(C)=O)[C@@H]4OC(C)=O)c(-c4cccc(CC(=O)OCC)c4)c3)ccc2O[C@H]2O[C@H](COC(C)=O)[C@@H](OC(C)=O)[C@H](OC(C)=O)[C@@H]2OC(C)=O)c1 the Potency was “inactive”.
For OC(CN1CCCCC1)c1cc(-c2ccccc2)on1 (stereo not given), the Potency was “inactive”.

Molecular target: Nuclear receptor subfamily 1 group I member 2 (Rattus norvegicus) (UniProt Q9R1A7)
Sequence (Q9R1A7 whole entry, looked up): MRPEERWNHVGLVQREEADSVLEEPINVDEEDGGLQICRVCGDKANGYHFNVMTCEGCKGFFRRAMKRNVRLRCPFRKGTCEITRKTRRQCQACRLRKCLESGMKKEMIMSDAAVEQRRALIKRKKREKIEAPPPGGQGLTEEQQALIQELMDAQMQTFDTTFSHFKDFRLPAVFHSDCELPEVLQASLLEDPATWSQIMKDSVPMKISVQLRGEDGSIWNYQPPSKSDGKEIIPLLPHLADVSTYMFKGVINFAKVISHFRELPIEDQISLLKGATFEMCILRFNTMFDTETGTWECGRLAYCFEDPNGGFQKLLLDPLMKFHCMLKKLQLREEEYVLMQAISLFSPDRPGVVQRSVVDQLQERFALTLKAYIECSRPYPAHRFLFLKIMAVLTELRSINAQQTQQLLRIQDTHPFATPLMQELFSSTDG
Assay: qHTS assay for small molecule activators of the rat pregnane X receptor (rPXR) signaling pathway (AID 651751)
Conditions: rPXR reporter cells, luciferase (One-Glo), 24 h
With CN(C)Cc1ccccc1 the max response was 2.69% (inactive).
In the case of O=C(O)CC(O)(CC(=O)O)C(=O)O, the max response is reported as -3.16% (inactive) and 0.294% (inactive) and 0.384% (inactive).
In the case of CCCCCCCCCC(=O)O, the max response is reported as -3.39% (inactive) and -5.8% (inactive).
With C=Cc1ccccc1 the max response was 2.91% (inactive) and 3.44% (inactive).

Tested on: not listed separately
Assay: qHTS assay for small molecule activators of the human pregnane X receptor (PXR) signaling pathway (AID 720659)
Conditions: DPX-2 HepG2 CYP3A4-luciferase, 24 h; series mostly up to 92.3 µM
In the case of CN(C)Cc1ccccc1, the outcome is reported as “inactive”.
With O=C(O)CC(O)(CC(=O)O)C(=O)O the outcome was “inactive”.
For CCCCCCCCCC(=O)O, the outcome was “inactive”.
For C=Cc1ccccc1, the outcome was “inactive”.
